According to PubChem BioAssay AID1159580 (chemical genetic matrix, 2015):
Several values for one entry are separate records, joined by “and”; a condition that tells them apart may be missing. Equal values may be shown once. Out of some 5,500 compounds screened, about 2,000 (36%) were called active. Not shown: some 18% with an inconclusive outcome. No stated cut-off is given here; in the data, active means normalized growth mostly below about 0.91 (no sharp cut-off); inconclusive means no clear call, values can overlap the other calls; inactive means mostly above about 0.92. Some of the results follow.

Experiment: chemical genetic growth profiling, strain panel (AID 1159580);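 further: tested at 20 µM; growth read once vehicle control cultures reached saturation at 30 °C; 1 = growth at the plate median or of vehicle wells; lower values mean less growth of the strain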
Details: S. cerevisiae deletion strains, growth OD

Measured: normalized growth

Cc1occc(=O)c1O
inactive: locus YAL021C, strain ccr4, active compounds read low 0.964 | locus YAL026C, strain drs2, active compounds read low 0.972 | locus YAL030W, strain snc1, active compounds read low 0.949 | locus YBL061C, strain skt5, active compounds read low 0.969 | locus YBR009C, strain hhf1, active compounds read low 0.984 | locus YBR021W, strain FUR4, active compounds read low 1 | locus YBR023C, strain chs3, active compounds read low 0.976 | locus YBR171W, strain sec66, active compounds read low 0.975 | locus YBR229C, strain ROT2, active compounds read low 1 | locus YBR231C, strain swc5, active compounds read low 0.964 | locus YBR279W, strain paf1, active compounds read low 0.944 | locus YCL011C, strain gbp2, active compounds read low 0.956 | locus YCL016C, strain dcc1, active compounds read low 0.978 | locus YCL029C, strain bik1, active compounds read low 1.02 | locus YCL061C, strain MRC1, active compounds read low 0.987 | locus YCL069W, strain vba3, active compounds read low 0.978 | locus YCR088W, strain abp1, active compounds read low 0.965 | locus YDL005C, strain med2, active compounds read low 0.967 | locus YDL035C, strain GPR1, active compounds read low 1.01 | locus YDL040C, strain nat1, active compounds read low 0.971 | locus YDL074C, strain BRE1, active compounds read low 1.01 | locus YDL101C, strain DUN1, active compounds read low 1.01 | locus YDL185W, strain tfp1, active compounds read low 1.01 | locus YDL192W, strain arf1, active compounds read low 1.02 | locus YDR001C, strain nth1, active compounds read low 0.953 | locus YDR069C, strain doa4, active compounds read low 1 | locus YDR101C, strain arx1, active compounds read low 0.991 | locus YDR137W, strain rgp1, active compounds read low 0.945 | locus YDR159W, strain sac3, active compounds read low 0.971 | locus YDR162C, strain NBP2, active compounds read low 1.02 | locus YDR195W, strain ref2 0.953 | locus YDR297W, strain sur2, active compounds read low 0.971 | locus YDR318W, strain mcm21, active compounds read low 1.02 | locus YDR334W, strain swr1, active compounds read low 0.929 | locus YDR335W, strain msn5, active compounds read low 0.964 | locus YDR388W, active compounds read low 1.01 | locus YDR392W, strain spt3, active compounds read low 0.917 | locus YDR502C, strain sam2, active compounds read low 0.999 | locus YEL003W, strain gim4, active compounds read low 0.956 | locus YEL037C, strain rad23, active compounds read low 0.961 | locus YEL061C, strain CIN8 (second series), active compounds read low 0.953 | locus YEL061C, strain CIN8, active compounds read low 1 | locus YER015W, strain faa2, active compounds read low 0.964 | locus YER016W, strain bim1, active compounds read low 0.958 | locus YER110C, active compounds read low 1.01 | locus YER111C, strain swi4, active compounds read low 0.966 | locus YER155C, strain BEM2 (second series), active compounds read low 0.97 | locus YER155C, strain BEM2, active compounds read low 0.993 | locus YER167W, strain BCK2, active compounds read low 0.995 | locus YFR010W, strain ubp6, active compounds read low 0.96 | locus YGL078C, strain dbp3, active compounds read low 1.03 | locus YGL086W, strain mad1, active compounds read low 0.982 | locus YGL167C, strain pmr1, active compounds read low 0.961 | locus YGL173C, strain kem1, active compounds read low 0.957 | locus YGL227W, strain vid30, active compounds read low 0.966 | locus YGL240W, strain doc1, active compounds read low 0.971 | locus YGL248W, strain PDE1, active compounds read low 1.01 | locus YGL253W, strain hxk2, active compounds read low 0.974 | locus YGR135W, strain pre9, active compounds read low 1.03 | locus YGR252W, strain gcn5, active compounds read low 1.08 | locus YHR013C, strain ard1, active compounds read low 0.947 | locus YHR027C, strain rpn1, active compounds read low 0.979 | locus YHR030C, strain SLT2, active compounds read low 1.01 and 1.04 | locus YHR079C, strain IRE1 (second series), active compounds read low 1.01 | locus YHR079C, strain IRE1, active compounds read low 1.03 | locus YHR094C, strain hxt1, active compounds read low 1.01 | locus YHR129C, strain ARP1, active compounds read low 1.01 | locus YHR142W, strain chs7, active compounds read low 0.919 | locus YHR200W, strain rpn10, active compounds read low 1.01 | locus YIL066C, strain RNR3, active compounds read low 1.01 | locus YIL073C, strain SPO22, active compounds read low 1.06 | locus YIL125W, strain kgd1, active compounds read low 1.02 | locus YIR030C, strain dcg1, active compounds read low 1 | locus YJL092W, strain hpr5, active compounds read low 0.976 | locus YJL095W, strain BCK1 (second series), active compounds read low 0.962 | locus YJL095W, strain BCK1, active compounds read low 1.01 and 1.02 | locus YJL115W, strain asf1, active compounds read low 0.95 | locus YJL129C, strain trk1, active compounds read low 0.95 | locus YJL134W, strain LCB3, active compounds read low 1.01 | locus YJL154C, strain vps35, active compounds read low 0.953 | locus YJL164C, strain tpk1, active compounds read low 0.969 | locus YJL166W, strain qcr8, active compounds read low 0.953 | locus YJL168C, strain set2, active compounds read low 0.999 | locus YJL187C, strain SWE1 (second series), active compounds read low 1.01 | locus YJL187C, strain SWE1, active compounds read low 0.977 | locus YJR043C, strain POL32, active compounds read low 1.01 | locus YJR066W, strain TOR1, active compounds read low 0.991
